Data: PubChem BioAssay

experiment: small-molecule binders of probe aLefty1, primary screen, biochemical, small-molecule microarray, 635/667 nm fluorescence (AID 1153); details: higher = more signal;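 note: score merges spot fluorescence with signal-to-noise ratio from the scanned slide images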

Structure (SMILES) | composite z-score
C[N+](C)(C)CCCCNC(=O)[C@H]1C[C@H]2C(=O)N[C@@H](Cc3ccccc3)C(=O)N2[C@H]1c1ccc(O)cc1 | -0.142
[N-]=[N+]=NCc1ccccc1C[C@]1(C(=O)N2CCOCC2)N=C(c2ccc(OCCCO)cc2)O[C@H]1c1ccccc1N=[N+]=[N-] | 0.043
CC(=O)NCCCC[C@@H]1NC(=O)[C@@H]2C[C@H](C(=O)NCCCCN(C)C)[C@H](c3cccc(OCCO)c3)N2C1=O | -0.243
COc1ccc(C(O)C2C=CC3C(=O)N(c4ccccc4)C(=O)C3N2Nc2ccc(C(C)C)cc2)cc1OCc1ccccc1 (stereo not given) | 0.129
[N-]=[N+]=Nc1ccccc1[C@H]1OC(c2ccc(OCCCO)cc2)=N[C@@]1(Cc1ccccc1)C(=O)O | 0.346
O=C(NCc1ccccc1)[C@@]1(Cc2ccccc2)N=C(c2ccc(OCCCO)cc2)O[C@H]1c1ccccc1 | 0.609
CCOC1=C2C(CN(S(=O)(=O)c3ccc(C)cc3)C2c2ccc(C)cc2)C2C(=O)N(c3ccccc3)C(=O)C2C1 (stereo not given) | 0.0839
CCOC(=O)C[C@H]1[C@H](OC(=O)c2ccc(C(=O)c3ccccc3)cc2)[C@@H](NC(=O)c2ccc(-c3ccccc3)cc2)c2cc(OCCCO)ccc2N1C(=O)c1ccccc1 | -0.199
COCCOC(=O)N1C(=O)[C@@]2(c3cc(C#Cc4ccc(OC)cc4)ccc31)[C@H](c1ccc(O)cc1)N1[C@H](c3ccccc3)[C@H](c3ccccc3)OC(=O)[C@H]1[C@@H]2C(=O)NC[C@H](O)c1ccccc1 | 0.176
COc1ccc(C(=O)O[C@H]2CC[C@]3(C)C4=C(CCC3C2(C)C)[C@]2(C)CC[C@H]([C@H](C)CCCC(C)C)[C@@]2(C)CC4)cc1 (stereo not given in full) | -0.192
